The supplement of paper PMC3334620
The full ranking holds about 33,000 sequences; the median of “E-score (-0.5 to 0.5)” is about -0.056, and the highest 2% start at about 0.38. The entries come from a sample that favours the highest values as a whole.

What follows are sequences tested against Stb4 (UniProt P50104) (assay: PBM E-score (8-mer binding enrichment) (E-score (-0.5 to 0.5)); higher = stronger / more preferred TF binding). Conditions: protein concentration: 200 nM; construct: GST-DNA-binding domain.
UniProt P50104, sequence (P50104 whole entry, the tested form may be a part): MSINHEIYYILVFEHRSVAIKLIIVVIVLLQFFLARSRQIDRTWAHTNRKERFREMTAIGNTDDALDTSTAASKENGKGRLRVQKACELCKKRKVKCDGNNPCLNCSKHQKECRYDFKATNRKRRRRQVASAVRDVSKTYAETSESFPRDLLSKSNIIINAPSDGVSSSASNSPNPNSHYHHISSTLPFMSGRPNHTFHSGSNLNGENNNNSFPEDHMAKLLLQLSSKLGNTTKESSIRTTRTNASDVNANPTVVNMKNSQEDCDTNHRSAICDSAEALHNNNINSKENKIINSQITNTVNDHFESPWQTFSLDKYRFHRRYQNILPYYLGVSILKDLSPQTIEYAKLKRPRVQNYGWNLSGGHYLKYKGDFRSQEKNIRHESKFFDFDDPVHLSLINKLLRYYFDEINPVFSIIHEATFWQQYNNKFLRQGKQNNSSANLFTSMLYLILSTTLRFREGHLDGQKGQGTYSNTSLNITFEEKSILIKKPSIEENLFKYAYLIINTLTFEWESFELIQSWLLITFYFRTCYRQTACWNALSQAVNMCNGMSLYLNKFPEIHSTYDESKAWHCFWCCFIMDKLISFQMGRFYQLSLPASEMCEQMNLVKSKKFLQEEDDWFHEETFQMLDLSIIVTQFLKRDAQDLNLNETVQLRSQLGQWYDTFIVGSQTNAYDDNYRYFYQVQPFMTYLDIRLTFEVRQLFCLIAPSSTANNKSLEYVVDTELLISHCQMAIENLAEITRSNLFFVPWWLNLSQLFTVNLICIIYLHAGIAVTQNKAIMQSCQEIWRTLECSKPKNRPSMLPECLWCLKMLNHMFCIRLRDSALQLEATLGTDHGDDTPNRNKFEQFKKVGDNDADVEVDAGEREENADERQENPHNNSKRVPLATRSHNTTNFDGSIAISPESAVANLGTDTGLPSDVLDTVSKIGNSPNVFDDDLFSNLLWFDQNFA
Method: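 Universal 'all 10-mer' protein binding microarrays (Agilent AMADID 015681) probed with GST-tagged S. cerevisiae TFs (full-length or DBD) made by in vitro transcription/translation (PURExpress), about 100-200 nM. Bound TF was detected with fluorescent anti-GST. Each ungapped 8-mer (which stands for itself and its reverse complement) is scored by the PBM enrichment score (E-score), a modified Wilcoxon-Mann-Whitney statistic from -0.5 to +0.5, computed with the Universal PBM Analysis Suite. Scale: above 0.35 generally sequence-specific binding.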

| Sequence | PBM E-score |
| --- | --- |
| CGGTGGAG | 0.121 |
| ACAGCTTC | 0.0141 |
| CATGGGCG | -0.0118 |
| ACTCTCGA | -0.214 |
| AACGGATC | 0.306 |
| ACGCTCCA | -0.0409 |
| GCGGAAGA | 0.317 |
| CCTTCCGC | 0.306 |
| AACCGGAT | 0.383 |
| CATCGGCG | 0.165 |
| CACACTGG | -0.18 |
| ATGTAGCC | 0.136 |
| CAGGATAA | -0.12 |
| GGATCCCA | 0.102 |
| AGATCCGA | 0.477 |
| GGCAAGTA | 0.0793 |
| CTTCCGCA | 0.331 |
| GAATCCGA | 0.4 |
| AGTGCCGC | 0.123 |
| AGATGAAC | -0.0339 |
| ACTTCCTG | -0.0685 |
| CTTCCGCC | 0.297 |
| CAGACCTG | -0.17 |
| TGGGATAA | -0.182 |
| ACCGAGAG | 0.342 |

| Sequence | PBM E-score |
| --- | --- |
| AGCGGAAA | 0.333 |
| TCACGGAA | 0.389 |
| GAAAAGTC | -0.011 |
| ACCCGACT | 0.33 |
| AGATCCGC | 0.291 |
| CGCGGCCG | 0.136 |
| ACCGGGAA | 0.335 |
| CCTTCGAA | -0.117 |
| ATCCCTTC | -0.183 |
| GCACTTAC | 0.0807 |
| CCCGAGAC | 0.412 |
| AATGTTTG | -0.0254 |
| GGATCCGA | 0.459 |
| TTGCACAA | -0.231 |
| CCCTCGGA | 0.464 |
| CAGCTAGC | -0.0222 |
| ATCCGATG | 0.437 |
| AATGGGGC | -0.232 |
| GGTGCCCA | -0.147 |
| GGGATATA | 0.168 |
| AGTCACAA | -0.173 |
| GTCTGCTA | -0.0233 |
| CAGCTTTC | -0.0811 |
| ACGGGAAG | 0.232 |
| ATAAGTAG | -0.157 |

| Sequence | PBM E-score |
| --- | --- |
| ACTCTCGC | -0.0541 |
| CCGCAAGA | 0.151 |
| TACTCGAA | -0.25 |
| CTCCGACA | 0.227 |
| AGCATCCT | 0.0794 |
| TACGGAAA | 0.322 |
| ACCTCGGC | 0.415 |
| AGCCCGAG | 0.231 |
| GTCGCAGA | -0.195 |
| ACGGATCA | 0.325 |
| GCCTGCAA | -0.18 |
| ATATTCCA | 0.0331 |
| ATCACAAA | -0.149 |
| GACCCTGC | 0.1 |
| GCTTCCAA | -0.147 |
| AACGGAAA | 0.393 |
| TCCGGAAA | 0.439 |
| ATCTATTA | 0.0372 |
| ACTACCCC | -0.0517 |
| GCAACGAC | 0.0391 |
| ACAGCCAA | -0.135 |
| CTCGGCGA | 0.397 |
| ACACGAGA | -0.19 |
| TGAAACAA | -0.124 |
| AAATTCCG | 0.387 |

| Sequence | PBM E-score |
| --- | --- |
| GATTCAGA | -0.121 |
| GATGCCGC | 0.0124 |
| CTATCCAC | -0.0315 |
| CCGAGTTA | 0.34 |
| ACCGAGAT | 0.407 |
| CACGGACC | 0.114 |
| ATTGCCGG | 0.301 |
| AGCTCGAC | -0.0952 |
| ACTCGGAC | 0.327 |
| AGAGCAAC | -0.287 |
| CAGATCTG | -0.205 |
| TCTCCGAA | 0.384 |
| GATCTTGC | 0.0905 |
| CGATCCCG | 0.342 |
| GAACCGGC | 0.262 |
| GCGACGGA | 0.245 |
| CTTTCGGA | 0.432 |
| CCGGTCCA | 0.0504 |
| AGGAACGA | 0.0238 |
| GAAGTGTA | -0.107 |
| AGGCCTCG | 0.221 |
| CTGCGAAC | -0.298 |
| GAAGAGTC | -0.0545 |
| CCACGGCG | -0.0429 |
| AGTTTCGG | 0.412 |

| Sequence | PBM E-score |
| --- | --- |
| AAGCGGCA | 0.133 |
| ACGCCGAG | 0.352 |
| AACGAGCT | -0.256 |
| CTGTGGGA | -0.145 |
| ATGGATAA | 0.024 |
| GATCCGAC | 0.434 |
| CGTGACTA | -0.158 |
| ACGATCCC | 0.192 |
| CAAATCCC | 0.141 |
| ACCACTAA | -0.0511 |
| CTTCCGTA | 0.379 |
| CTAGCCGA | 0.455 |
| CTACTTGC | 0.104 |
| CTGAACAA | -0.0548 |
| GCGGAAAA | 0.332 |
| CGCCGAGA | 0.361 |
| CCCGGAAC | 0.416 |
| TGGATGAA | -0.185 |
| AGATTCCG | 0.389 |
| CGGGAACA | 0.374 |
| GGTCGGCA | 0.353 |
| AATCTCGG | 0.434 |
| AGCTCGGG | 0.443 |
| CACGGTGG | -0.061 |
| CCCTCGCA | -0.0413 |

| Sequence | PBM E-score |
| --- | --- |
| TGAGAACA | -0.212 |
| ACCATAGC | -0.123 |
| AGCTTCCA | 0.0259 |
| AATACTGG | -0.159 |
| GCTCAACC | -0.206 |
| CCCCGCTC | -0.0289 |
| GAATGCGA | 0.0718 |
| CCGGAAGG | 0.392 |
| ACTAGCAG | -0.298 |
| ACATCCGG | 0.447 |
| AAGGGCAA | 0.158 |
| GCTCCGAC | 0.238 |
| CGGATCCC | 0.38 |
| GCTCCCCA | -0.311 |
| ACTCTAGG | -0.212 |
| GACTCAGC | -0.191 |
| CCTCGGCC | 0.313 |
| CCAGCCCC | -0.0533 |
| CGGAACGC | 0.407 |
| AGCGCTCA | -0.191 |
| AGACCCGC | 0.174 |
| GTCTAGTA | -0.11 |
| CCATCCGA | 0.453 |
| CCGAGCGC | 0.44 |
| AAAGCCGA | 0.322 |

| Sequence | PBM E-score |
| --- | --- |
| CGGTAGAG | 0.112 |
| AAGGTACA | -0.341 |
| ACTTCGGA | 0.458 |
| ATAACCGA | 0.388 |
| CCCAATCC | 0.0104 |
| AATCCGGC | 0.241 |
| AATCGGCA | 0.32 |
| ATGTCGTA | -0.29 |
| AAATGCGT | -0.129 |
| GATTGCTA | -0.122 |
| AGGAAGGA | -0.282 |
| AGTCGGAC | 0.176 |
| TATCCGCA | 0.408 |
| CTTTCCAC | 0.0376 |
| ACGAGCGA | -0.402 |
| ACATATAA | -0.0928 |
| TATTCGAA | -0.2 |
| GGGAACCA | -0.0292 |
| GTGCGGAA | 0.289 |
| CGCGAAAG | -0.185 |
| AATCGGCC | 0.191 |
| CGCACCAC | -0.0216 |
